Bioassay records: PubChem BioAssay, Johns Hopkins Ion Channel Center
Hits are enriched below; roughly 2.4% of the tested compounds scored in any of these assays.
ANO1 activ: TMEM16A chloride channel activators or potentiators, primary screen, cell-based, HTS | HEK293 TMEM16A/YFP-H148Q/I152L, iodide quench fluorescence; stronger effect = lower value | B-score at 10 µM | 340,000 tested, 0.3% active | AID 623877, 2012;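 active means fluorescence-ratio B-score plate-corrected deviation score at least 3 library SD below zero, with starting fluorescence score within 5 deviations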;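 further: channel opened by trigger with iodide after compound preincubation; score built on the fluorescence ratio of max minus min over baseline; more negative score means more quench and so TMEM16A activation or potentiation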
Target sequence (Q8BHY3 whole entry, looked up): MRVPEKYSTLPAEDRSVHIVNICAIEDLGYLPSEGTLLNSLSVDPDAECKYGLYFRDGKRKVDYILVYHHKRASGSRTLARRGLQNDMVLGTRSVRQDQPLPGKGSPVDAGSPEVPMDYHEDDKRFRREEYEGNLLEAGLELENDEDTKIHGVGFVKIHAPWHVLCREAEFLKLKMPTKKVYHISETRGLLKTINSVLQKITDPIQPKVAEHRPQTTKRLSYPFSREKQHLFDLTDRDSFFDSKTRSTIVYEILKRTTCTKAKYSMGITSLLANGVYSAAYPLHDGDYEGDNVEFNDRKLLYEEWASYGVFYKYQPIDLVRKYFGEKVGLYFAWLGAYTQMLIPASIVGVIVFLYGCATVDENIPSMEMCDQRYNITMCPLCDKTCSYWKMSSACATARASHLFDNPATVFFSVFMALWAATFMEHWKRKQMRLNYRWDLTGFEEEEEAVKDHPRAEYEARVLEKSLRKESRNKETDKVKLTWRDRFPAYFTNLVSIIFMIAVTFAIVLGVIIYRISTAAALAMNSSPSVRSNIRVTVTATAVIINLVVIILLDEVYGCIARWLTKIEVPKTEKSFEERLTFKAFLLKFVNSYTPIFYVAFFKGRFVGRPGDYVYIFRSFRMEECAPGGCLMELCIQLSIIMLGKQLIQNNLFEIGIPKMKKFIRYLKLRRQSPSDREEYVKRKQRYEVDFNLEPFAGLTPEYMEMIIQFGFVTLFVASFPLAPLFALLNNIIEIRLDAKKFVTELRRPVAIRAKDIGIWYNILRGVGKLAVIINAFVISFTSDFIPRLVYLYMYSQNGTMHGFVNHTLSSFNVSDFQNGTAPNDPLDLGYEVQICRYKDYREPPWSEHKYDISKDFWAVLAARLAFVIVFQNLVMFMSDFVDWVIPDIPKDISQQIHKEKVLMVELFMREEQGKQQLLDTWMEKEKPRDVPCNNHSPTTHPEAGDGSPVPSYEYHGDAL
CHT inh: inhibitors of human choline transporter CHT; High affinity choline transporter 1 (Homo sapiens), Q9GZV3; CHT-expressing cells, membrane potential dye, choline response; stronger effect = lower value; B-score at 10 µM; 310,000 tested, 0.86% active;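 active means B-score over 3 SD under the library average, and starting fluorescence ratio not unusually high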;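 further: choline stimulus applied at its EC90 after an EC20 pre-addition; B-score computed on integrated fluorescence ratio after choline addition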
CHT PAM: CHT positive allosteric modulators, primary screen, cell-based, membrane potential dye, choline EC20; 310,000 tested, 0.49% active; B-score at 10 µM; CHT-expressing cells; stronger effect = higher value; LV-AA mutant CHT in HEK293 cells;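 active means initial fluorescence not abnormally high and integrated response B-score, plate-corrected, over 3 SD above library mean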
ANO1 block: TMEM16A chloride channel inhibitors, primary screen, cell-based, HTS; Anoctamin-1 (Mus musculus), Q8BHY3; HEK293 TMEM16A/YFP iodide influx fluorescence, ionomycin; normalized B-score (activity score, 25-100; higher = stronger inhibition) at 10 µM; 310,000 tested, 1.2% active; AID 588511, 2011;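 active means ratio plate-corrected score three or more library SD toward inhibition, starting fluorescence score within five deviations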;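 further: score derived from kinetic fluorescence span divided by baseline fluorescence per well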
TMEM16A reconf: TMEM16A chloride channel inhibitors, confirmation, cell-based, re-confirmation | shares compounds with ANO1 block | HEK293 TMEM16A/YFP-H148Q, iodide quench fluorescence; ionomycin added to raise cell calcium | inhibition, % at 10 µM | 2,300 tested, 39% active;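 active means mean duplicate percent inhibition, scaled so buffer wells are 0 and the reference blocker 100, over three buffer SD above buffer mean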
TMEM16A Ca cntr: calcium mobilization in TMEM16A/YFP HEK293 cells, confirmation, counter-screen for TMEM16A inhibitor project. 2,300 tested, 2% active. calcium response (% of ionomycin), % at 10 µM. shares compounds with ANO1 block. Fluo4 calcium mobilization;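 active means duplicate-averaged calcium signal over 20% of the ionomycin maximum, relative to buffer baseline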;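 further: each well's signal is peak minus trough fluorescence divided by its pre-addition baseline; 0% = buffer wells and 100% = ionomycin wells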
YFP-HEK293 quench: iodide YFP quench changes in parental YFP-HEK293, counter-screen for TMEM16A inhibitor project, cell-based | shares compounds with ANO1 block | ionomycin | YFP ratio F(max-min)/F0 at 10 µM | 2,300 tested, under 10 active;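 active means yellow fluorescent protein signal ratio exceeding the buffer control mean by over 5 SD of those controls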;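 further: ratio is mean of duplicate wells from kinetic YFP trace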
ClC-1 inh: ClC-1 chloride channel inhibition, selectivity assay for TMEM16A inhibitor project, cell-based, voltage-dependent ClC-1 | shares compounds with ANO1 block | CHO ClC-1-YFP, iodide influx fluorescence quench; iodide control reads 0, buffer control 100 | ratio percent, % at 10 µM | 2,300 tested, under 10 active;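 active means duplicate-mean ratio percent above the mean of iodide-only control wells, which defines zero, plus 5 of their SD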;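 further: higher percent means stronger block of ClC-1 iodide influx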
Active calls of the source: *; i = inactive; / = no result shown.

SMILES | ANO1 activ | CHT inh | CHT PAM | ANO1 block | TMEM16A reconf | TMEM16A Ca cntr | YFP-HEK293 quench | ClC-1 inh
Cc1ccccc1Cn1cnc2c([N+](=O)[O-])c(C)c(C)cc21 | i | i | i | i | / | / | / | /
COc1ccc(-c2csc(NC(=O)Cc3ccccc3F)n2)cc1OC | i | i | i | 100* | i | i | -0.84 | 0
Cc1ccnn1CC(=O)N/N=C/c1cn[nH]c1-c1ccc(F)cc1 | i | i | i | i | / | / | / | /
CCOC(=O)c1cc2c(nc1N)CC(C)(CC)OC2 (stereo unspecified) | i | i | i | i | i | i | -1.2 | -8
CCn1c(SCC(=O)c2[nH]c(C)c(C(C)=O)c2C)nnc1-c1cccs1 | i | i | i | 25* | 40%* | i | -0.86 | -24
Cc1cc(S(=O)(=O)N2CCN(Cc3ccc4c(c3)OCO4)CC2)cc(C)c1N1CCCC1=O | i | i | i | 100* | 33%* | i | -1.1 | -14
O=C(NC1CCCCC1)C1CCCN1S(=O)(=O)c1cccc2nsnc12 (stereo unspecified) | i | i | i | 100* | i | i | -1.1 | -6
CN(Cc1ccccc1)C(=O)COC(=O)c1ccccc1NS(=O)(=O)c1cccc(N)c1 | i | i | i | i | / | / | / | /
CC(Oc1ccc(Cl)cc1Cl)c1nc(-c2ccc(NC(=O)c3cccnc3)cc2)no1 (stereo unspecified) | i | i | i | 25* | i | i | -0.97 | -15
COc1ccc(N2CC(O)=C(c3n(C)c4ccccc4[n+]3C)C2=N)cc1 | i | i | i | 25* | i | i | -1.1 | -4
O=c1cc(-c2ccccc2Cl)oc2c(NS(=O)(=O)c3cccs3)ccc(O)c12 | i | i | i | 25* | 27%* | i | -0.99 | -4
N#CCC(=O)Nc1ccc(C(=O)OCC(=O)NNC(=O)c2cccs2)cc1 | i | i | i | i | / | / | / | /
Cc1ccc(NC(=O)COC(=O)CCc2c(C)nc3ncnn3c2C)cc1C | i | / | / | / | / | / | / | /
CCN(CC(=O)Nc1ccc(OC)cc1)CC(=O)Nc1cccc(C#N)c1 | i | i | i | i | / | / | / | /
N#Cc1cc(-c2ccccc2)nc(N2CCNCC2)n1 | i | i | i | i | / | / | / | /
O=C(Nc1nnc2n1CCS2)c1ccc(Br)o1 | i | i | i | i | / | / | / | /
Cc1ccc(-c2nc(CN(C)C)cc(CN(C)C)c2O)cc1 | i | i | i | i | / | / | / | /
O=C(CSc1nc2ncc(Br)cc2[nH]1)Nc1ccccc1-c1ccccc1 | i | i | i | 100* | i | i | -0.96 | -4
O=C(Nc1ccc(OCC(F)(F)C(F)F)c(C(F)(F)F)c1)c1ccccc1O | i | i | i | 100* | i | i | -0.78 | -9
CCc1nc(N)c(C#N)c(-c2ccccc2OC)c1C | i | i | i | i | / | / | / | /
COc1ccc2cc(CN(CC3COCCO3)S(=O)(=O)c3ccccc3)c(=O)[nH]c2c1 (stereo unspecified) | i | / | / | / | / | / | / | /
O=C(CN1CCN(Cc2ccccc2)C1=O)NCc1ccc(Cl)cc1 | i | i | i | i | / | / | / | /
COc1ccccc1CNC(=O)[C@@H]1CCCN1S(=O)(=O)c1ccc(Cl)cc1 | i | i | i | i | / | / | / | /
